Test results as given in PubChem BioAssay (NCI).
Compounds without any hit were thinned out: in the full panel of roughly 83,000, 20% have a hit.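 Cell lines were cultured in 96-well plates, exposed to a single compound concentration, and assessed for percent growth 48 hours later.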 Activity calls are given as the source filed them. How the source made its calls: active means growth percent below 10; inactive means the rest.

Legend:
Experiment in all cases: NCI-60 one-dose screen, 48 h (100 = growth as untreated, 0 = no growth, -100 = all killed)
Settings in all cases: 10 µM
NCI-H23 lung = system: NCI-H23 lung
NCI-H226 lung = system: NCI-H226 lung
NCI-H322M lung = system: NCI-H322M lung
HOP-62 NSCLC = system: HOP-62 NSCLC
NCI-H460 lung = system: NCI-H460 lung
HOP-92 NSCLC = system: HOP-92 NSCLC
NCI-H522 lung = system: NCI-H522 lung
A549/ATCC NSCLC = system: A549/ATCC NSCLC
786-0 renal = system: 786-0 renal
COLO 205 colon = system: COLO 205 colon
DU-145 prostate = system: DU-145 prostate
K-562 leukemia = system: K-562 leukemia
MALME-3M melanoma = system: MALME-3M melanoma
MDA-MB-231 breast = system: MDA-MB-231 breast
RXF 393 renal = system: RXF 393 renal
SF-268 CNS = system: SF-268 CNS
SF-295 CNS = system: SF-295 CNS
SF-539 CNS = system: SF-539 CNS
UACC-257 melanoma = system: UACC-257 melanoma
M14 melanoma = system: M14 melanoma

Measured: growth

COc1ccc2nc(NC(=O)Nc3c(F)cccc3F)sc2c1
inactive: NCI-H23 lung 105% | NCI-H226 lung 94% | NCI-H322M lung 99.5% | HOP-62 NSCLC 106% | NCI-H460 lung 99.3% | HOP-92 NSCLC 93.1% | NCI-H522 lung 96.8% | A549/ATCC NSCLC 96.3% | 786-0 renal 94.3% | COLO 205 colon 125% | DU-145 prostate 105% | K-562 leukemia 94.5% | MALME-3M melanoma 105% | MDA-MB-231 breast 119% | RXF 393 renal 106% | SF-268 CNS 109% | SF-295 CNS 102% | SF-539 CNS 104% | UACC-257 melanoma 102% | M14 melanoma 104%

N#CN1CC[C@H](C(=O)Nc2ncc(-c3ccccc3)s2)C1
inactive: NCI-H322M lung 28.4% | SF-295 CNS 18.8%
active: NCI-H23 lung -9.83% | NCI-H226 lung -6.52% | HOP-62 NSCLC -3.88% | NCI-H460 lung 2.02% | HOP-92 NSCLC 0.798% | NCI-H522 lung -35.6% | A549/ATCC NSCLC -5.79% | 786-0 renal 3.56% | COLO 205 colon -63.3% | DU-145 prostate 0.607% | K-562 leukemia 2.31% | MALME-3M melanoma -16.4% | MDA-MB-231 breast 3.84% | RXF 393 renal -45% | SF-268 CNS 0.182% | SF-539 CNS -16.9% | UACC-257 melanoma -8.04% | M14 melanoma -7.98%

Nc1c(CNCc2nnn(Cc3ccccc3)c2N)nnn1Cc1ccccc1
inactive: NCI-H23 lung 103% | NCI-H226 lung 100% | NCI-H322M lung 100% | HOP-62 NSCLC 98.9% | NCI-H460 lung 103% | HOP-92 NSCLC 90.3% | NCI-H522 lung 102% | A549/ATCC NSCLC 101% | 786-0 renal 102% | COLO 205 colon 114% | DU-145 prostate 107% | K-562 leukemia 93.6% | MALME-3M melanoma 79.9% | MDA-MB-231 breast 108% | RXF 393 renal 99.7% | SF-268 CNS 103% | SF-295 CNS 101% | SF-539 CNS 95.6% | UACC-257 melanoma 103% | M14 melanoma 98.5%

COc1ccc(-c2nnc(COc3ccc(NC(=O)Nc4cccc(C(F)(F)F)c4)cc3F)o2)cc1
active: NCI-H522 lung -21.2%
inactive: NCI-H23 lung 56.6% | NCI-H226 lung 87.9% | NCI-H322M lung 43.4% | HOP-62 NSCLC 67.4% | NCI-H460 lung 39.3% | HOP-92 NSCLC 25.5% | A549/ATCC NSCLC 57.8% | 786-0 renal 78.9% | COLO 205 colon 88.1% | DU-145 prostate 71.9% | K-562 leukemia 45.3% | MALME-3M melanoma 60.5% | MDA-MB-231 breast 42.5% | RXF 393 renal 86.6% | SF-268 CNS 75.1% | SF-295 CNS 64.2% | SF-539 CNS 57.6% | UACC-257 melanoma 71.8% | M14 melanoma 60.8%

OC(CNC1CCCC1)Cn1c2ccccc2c2ccccc21 (stereo not given)
inactive: NCI-H23 lung 31% | NCI-H226 lung 99.5% | NCI-H322M lung 51% | HOP-62 NSCLC 50.1% | HOP-92 NSCLC 26.2% | NCI-H522 lung 27.7% | A549/ATCC NSCLC 11.1% | DU-145 prostate 23% | RXF 393 renal 31.2% | SF-268 CNS 44.8%
active: NCI-H460 lung 8.53% | 786-0 renal 9.8% | COLO 205 colon -66.2% | K-562 leukemia 3.31% | MALME-3M melanoma -70.8% | MDA-MB-231 breast -23.9% | SF-295 CNS -29.8% | SF-539 CNS -69.9% | UACC-257 melanoma -13.2% | M14 melanoma -68.1%

O=S(=O)(NCCO)c1ccc(OCCOc2ccc(S(=O)(=O)NCCO)cc2)cc1
inactive: NCI-H23 lung 96.6% | NCI-H226 lung 91.3% | NCI-H322M lung 90.4% | HOP-62 NSCLC 90.7% | NCI-H460 lung 111% | HOP-92 NSCLC 81.1% | NCI-H522 lung 91.7% | A549/ATCC NSCLC 95% | 786-0 renal 96.9% | COLO 205 colon 104% | DU-145 prostate 107% | K-562 leukemia 106% | MALME-3M melanoma 87% | MDA-MB-231 breast 89.6% | RXF 393 renal 102% | SF-268 CNS 102% | SF-295 CNS 98.1% | SF-539 CNS 94.4% | UACC-257 melanoma 95% | M14 melanoma 102%

CCOC(=O)C1=C(Nc2ccc(OC)cc2)C(N)=NC1=N
active: COLO 205 colon -10.1%
inactive: NCI-H23 lung 52.6% | NCI-H226 lung 42.9% | NCI-H322M lung 50.2% | HOP-62 NSCLC 52.4% | NCI-H460 lung 22.2% | HOP-92 NSCLC 48.4% | NCI-H522 lung 42% | A549/ATCC NSCLC 31.8% | 786-0 renal 59.3% | DU-145 prostate 44.1% | K-562 leukemia 19% | MALME-3M melanoma 31.9% | MDA-MB-231 breast 67.5% | RXF 393 renal 46.7% | SF-268 CNS 60% | SF-295 CNS 54.8% | SF-539 CNS 25% | UACC-257 melanoma 44.9% | M14 melanoma 27.3%

O=C(O)CCCCSCCCCC(=O)O
inactive: NCI-H23 lung 103% | NCI-H226 lung 93.4% | NCI-H322M lung 109% | HOP-62 NSCLC 95.8% | NCI-H460 lung 113% | HOP-92 NSCLC 96.8% | NCI-H522 lung 83.3% | A549/ATCC NSCLC 90.9% | 786-0 renal 101% | COLO 205 colon 113% | DU-145 prostate 120% | K-562 leukemia 97.7% | MALME-3M melanoma 101% | MDA-MB-231 breast 107% | RXF 393 renal 111% | SF-268 CNS 107% | SF-295 CNS 99.6% | SF-539 CNS 103% | UACC-257 melanoma 89.7% | M14 melanoma 103%
